Experimental data from PubChem BioAssay (NCI).
The panel holds about 79,000 compounds, 15% with a hit somewhere; the sample as a whole holds those more often. Rule as the data show it: active = growth inhibition above about 70%; inactive = the rest.

Experiments:
[1] = NCI Yeast Anticancer Drug Screen. Data for the rad50 strain (AID 155);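 also: 0% = growth of vehicle-only cultures of the same strain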; settings: S. cerevisiae rad50 strain growth inhibition; at 50.0 µM; hits give high values
How it was run: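 Yeast carrying a defined DNA repair defect were exposed to test compounds, and growth was compared with vehicle-treated controls to give percent inhibition.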

[2] = NCI Yeast Anticancer Drug Screen. Data for the mec2-1 strain (AID 157); settings: S. cerevisiae mec2-1 strain, at 50.0 µM, hits give high values
How it was run: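 Each compound was tested on mec2-1 yeast, a strain altered in DNA damage repair or cell cycle control. Growth inhibition is reported relative to vehicle.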

[3] = NCI Yeast Anticancer Drug Screen. Data for the sgs1 mgt1 strain (AID 161);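 also: 0% = growth of cultures given vehicle only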; settings: S. cerevisiae sgs1 mgt1 strain, at 50.0 µM, hits give high values
How it was run: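 Mutant yeast exposed to compound; growth scored against vehicle-only wells.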

[4] = NCI Yeast Anticancer Drug Screen. Data for the cln2 rad14 strain (AID 165);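 also: 0% = growth equal to vehicle treated cultures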; settings: S. cerevisiae cln2 rad14 strain, at 50.0 µM, hits give high values
How it was run: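 Test compounds were added to cln2 rad14 yeast cultures; inhibition of growth was then determined by comparison with vehicle treatment.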

[5] = NCI Yeast Anticancer Drug Screen. Data for the bub3 strain (AID 167); settings: S. cerevisiae bub3 mutant strain, at 50.0 µM, hits give high values
How it was run: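 Compounds were applied to a genetically altered yeast strain carrying a cell-cycle control defect. Growth inhibition was scored against vehicle-treated controls.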

[6] = NCI Yeast Anticancer Drug Screen. Data for the mlh1 rad18 strain (AID 175); settings: S. cerevisiae mlh1 rad18 strain growth inhibition; at 50.0 µM; hits give high values
How it was run: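 Inhibition values reflect reduced growth of mutant yeast versus vehicle-treated controls following compound exposure; the mutations affect DNA damage repair.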

Measured: growth inhibition

CN(C)C=NCCN1CCOCC1
inactive: [1] 9.3% | [2] 15.1% | [3] 26.8% | [4] 5.55% | [5] -7.1% | [6] -47.6%

C=CCN=C(N)SCCN(CCSC(N)=NCC=C)C(N)=O
inactive: [1] 36.1% | [2] 10.7% | [3] 36.2% | [4] 34.2% | [5] 4.05% | [6] 13.1%

Cc1nc(C)c(C(=O)NN)cc1C(=O)NN
inactive: [1] 9.05% | [2] -3.7% | [3] -4.6% | [4] 7.45% | [5] -0.7% | [6] -14.7%

O=C1C(c2ccccc2Cl)[C@H]2CC=C[C@H]2N1O (stereo not given in full)
inactive: [1] -26.1% | [2] -39.2% | [3] -8.4% | [4] 6.65% | [5] -21.6% | [6] -5.35%

COc1ccc(/C=C/C(=O)c2ccc(F)cc2)cc1
inactive: [1] 8.85% | [2] -16.4% | [3] -12.4% | [4] -35.4% | [5] -6.5% | [6] 10.2%

O=[N+]([O-])c1ccc(NCn2c(=S)sc3ccccc32)cc1
inactive: [1] 13.7% | [2] -27% | [3] 11.4% | [4] 2.15% | [5] 2.8% | [6] 3.6%

c1ccc(N(c2ccccc2)C(c2ccccc2)(c2ccccc2)c2ccccc2)cc1
inactive: [1] 12.6% | [2] -2.65% | [3] 1.1% | [4] -36.3% | [5] -0.85% | [6] 7.85%

CO/N=C1\CC(NC(=O)CNC(=O)OC(C)(C)C)c2ccsc21 (stereo not given)
inactive: [1] 1.45% | [2] 5.9% | [3] 6.6% | [4] 4.3% | [5] -1.7% | [6] 28.4%

CCCCCCCCCCCCCCCOc1cc(OC)ccc1-c1nnc(SC)s1
inactive: [1] -15.2% | [2] -15.6% | [3] -24.1% | [4] -3.05% | [5] -11.5% | [6] -5.7%

CCCCCCCCCCCCCCCC(=O)O (tested in a mixture with another compound)
inactive: [1] 7.65% | [2] -1.5% | [3] -18.2% | [4] 33.8% | [5] 12.1% | [6] -11.4%

Clc1ccc(CN2COc3c(ccc4ccccc34)C2)cc1Cl
inactive: [1] 1.65% | [2] 15.2% | [3] 17.6% | [4] 9.65% | [5] 7.1% | [6] 13.8%

O=S(=O)([O-])c1ccc(N=Cc2ccccc2[O-])cc1.O=S(=O)([O-])c1ccc(N=Cc2ccccc2[O-])cc1.[Co+2]
inactive: [1] 16.6% | [2] 2.25% | [3] -15.2% | [4] 23.4% | [5] 9.25% | [6] -9.65%

S=C(NNC(=S)Nc1ccccc1)Nc1ccccc1
inactive: [1] -16.9% | [2] 1.7% | [3] 6.9% | [4] -1.15% | [5] -5.4% | [6] -2.2%

Cc1ccc(N=Cc2ccc3c(c2)OCO3)cc1C
inactive: [1] 8.05% | [2] 6.2% | [3] 9.65% | [4] 40.6% | [5] 10.1% | [6] 29.2%

Clc1ccc(CSc2nnc(SCc3ccc(Cl)cc3)c3[nH]cnc23)cc1
inactive: [1] 14.2% | [2] 0.05% | [3] 20.9% | [4] 25.9% | [5] -3.2% | [6] -11.7%

N[n+]1ccccc1
inactive: [1] -9.45% | [2] -6.85% | [3] -9.1% | [4] -37.4% | [5] -4.65% | [6] -2.6%

Nc1nc(SCCc2ccccc2)c2[nH]cnc2n1
inactive: [1] -2.35% | [2] -4.35% | [3] -42.6% | [4] -16.6% | [5] -20.4% | [6] 7%

CCOc1cc2c(cc1C/C=C/c1ccc(OC)cc1)OCO2
inactive: [1] 26.4% | [2] 12.6% | [3] 37.4% | [4] -0.75% | [5] 41.8% | [6] 5.05%

COC(=O)C(=O)C(C(=O)C(N)=O)c1nc2ccc(C(=O)c3ccccc3)cc2[nH]c1=O (stereo not given)
inactive: [1] 0.35% | [2] 5.45% | [3] -17.2% | [4] -9.25% | [5] -19.1% | [6] 9.85%

COc1ccc(C(c2c(O)c3ccccc3n(C)c2=O)c2c(O)c3ccccc3n(C)c2=O)cc1
inactive: [1] -39% | [2] -19.3% | [3] -25.9% | [4] -33.5% | [5] 1.1% | [6] -35.1%
